This is an account of results in PubChem BioAssay (Tox21).

Molecules are shown by their SMILES. Results filed as inconclusive are left out. Entries that show only a call come without a potency. Activity calls are given as the source filed them. The call rests on the fitted dose curve. Positions of bridges follow the written chain, without caps; N, C: chain ends. Non-standard residues stand in square brackets, D forms with d. Residues, ends and D or L forms follow the SMILES beside them. *: point of attachment. pGlu = O=C1CC[C@@H](C(=O)O)N1; X2 = CC[C@H](C)CCCCC(=O)*; Thz = O=C(O)[C@@H]1CSCN1; Dab = NCC[C@H](N)C(=O)O
Potency means the concentration at half of the fitted maximal effect.

A short description of this assay: qHTS assay to identify small molecule antagonists of the estrogen receptor alpha (ER-alpha) signaling pathway using the BG1 cell line (AID 743080).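 Further: BG1 cells stimulated with 17beta-estradiol alongside compound; nearly all actives have a fitted effect of over 25% in size.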 As to conditions: BG1Luc4E2 ERE-luciferase antagonist mode, luminescence; series mostly up to 70.3 µM. The essentials: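 Seeding, 24 h rest, compound transfer from DMSO, 17beta-estradiol addition, 21.5 h incubation, CellTiter-Fluor (30 min, 37 C), then ONE-Glo (30 min, room temperature): this sequence was run on BG1-Luc-4E2 reporter cells.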
For `CCCCCCCCCCCCCCCCOCCOCCOCCOCCOCCOCCOCCOCCOCCOCCOCCOCCOCCOCCOCCOCCOCCOCCOCCOCCO`, the Potency was 3.76 µM (active). As for `CCC[C@@H]1C[C@@H](C(=O)N[C@@H]([C@H]2O[C@H](SC)[C@H](O)[C@@H](O)[C@H]2O)[C@H](C)Cl)N(C)C1`, the Potency result was “inactive”. As for `CCCCC/C=C\CCC(=O)N[C@H]1[C@H](Oc2c3cc4cc2Oc2ccc(cc2Cl)[C@@H](O[C@@H]2O[C@H](CO)[C@@H](O)[C@H](O)[C@H]2NC(C)=O)[C@@H]2NC(=O)[C@H](NC(=O)[C@@H]4NC(=O)[C@H]4NC(=O)[C@@H](Cc5ccc(c(Cl)c5)O3)NC(=O)[C@H](N)c3ccc(O)c(c3)Oc3cc(O)cc4c3)c3ccc(O)c(c3)-c3c(O[C@H]4O[C@H](CO)[C@@H](O)[C@H](O)[C@@H]4O)cc(O)cc3[C@@H](C(=O)O)NC2=O)O[C@H](CO)[C@@H](O)[C@@H]1O`, the Potency result was “inactive”.

Turning to `O.O=C([O-])CC([S-])C(=O)[O-].[Au+].[Na+].[Na+]` (stereo not given), the Potency entry is “inactive”. Next, `O=C1CC[C@@H](C(=O)N2CSC[C@H]2C(=O)O)N1` ([pGlu]-[Thz]-OH): “inactive”. Next, `CN1[C@@H]2CCC[C@H]1CC(NC(=O)c1nn(C)c3ccccc13)C2` (stereo not given in full): “inactive”; `COc1cc(/C=C/C(=O)N2CCN(CC(=O)N3CCCC3)CC2)cc(OC)c1OC`: “inactive”; `CC(=O)N[C@@H]1C(O[C@H]2O[C@H](C(=O)O)C(O)[C@H](O)[C@H]2O)[C@H](O)[C@@H](CO)O[C@H]1O[C@@H]1C(C(=O)O)O[C@@H](O[C@H]2[C@H](O)[C@@H](CO)OC(O)[C@@H]2NC(C)=O)[C@H](O)[C@H]1O` (stereo not given in full): “inactive”. As for `COC(=O)[C@H]1[C@H]2C[C@@H]3c4[nH]c5cc(OC)ccc5c4CCN3C[C@H]2C[C@@H](OC(=O)/C=C/c2cc(OC)c(OC)c(OC)c2)[C@@H]1OC`, the entry is “inactive”.

Consider `CC(C)[C@H](N)C(=O)OCC(CO)OCn1cnc2c(=O)[nH]c(N)nc21` (stereo not given in full), for which the Potency result was “inactive”. Regarding `N[C@H](CCC(=O)O)C(=O)O`, the Potency result is “inactive”.

For the compound `CCOC(=O)Cc1cccc(-c2cc(CCCCCCc3ccc(O[C@H]4O[C@H](COC(C)=O)[C@@H](OC(C)=O)[C@H](OC(C)=O)[C@@H]4OC(C)=O)c(-c4cccc(CC(=O)OCC)c4)c3)ccc2O[C@H]2O[C@H](COC(C)=O)[C@@H](OC(C)=O)[C@H](OC(C)=O)[C@@H]2OC(C)=O)c1`, the Potency result was “inactive”. Next, `CC1(C)[C@@H]2CC[C@@]1(C)[C@H](OC(=O)CSC#N)C2`: “inactive”. In the case of `OC[C@H]1O[C@@H](n2cnc3c2NC=NC[C@H]3O)C[C@@H]1O`, the Potency result is “inactive”. Consider `CC(C)[C@@H](C)/C=C/[C@@H](C)[C@H]1CC[C@H]2/C(=C/C=C3\C[C@@H](O)CC[C@@H]3C)CCC[C@]12C`, for which the Potency entry was “inactive”. Next, `CC(=O)O[C@H]1CC[C@@]2(C)C(=CC[C@@H]3[C@@H]2CC[C@]2(C)C(c4cccnc4)=CC[C@@H]32)C1`: “inactive”; `CCOC(=O)c1c[nH]c2cc(OCC(C)C)c(OCC(C)C)cc2c1=O`: “inactive”; `Cc1ccc(C2(O)CCN(CCCC(=O)c3ccc(F)cc3)CC2)cc1`: “inactive”. As for `CN1c2c(nc(N)[nH]c2=O)NCC1CNc1ccc(C(=O)NC(CCC(=O)O)C(=O)O)cc1` (stereo not given), the entry is “inactive”. Next, `CC1(C)N=C(N)N=C(N)N1c1ccc(Cl)cc1`: “inactive”.

Consider `CC[C@H](C)CCCCC(=O)N[C@@H](CCN)C(=O)N[C@H](C(=O)N[C@@H](CCN)C(=O)N[C@H]1CCNC(=O)[C@@H]([C@H](C)O)NC(=O)[C@H](CCN)NC(=O)[C@H](CCN)NC(=O)[C@H](CC(C)C)NC(=O)[C@@H](CC(C)C)NC(=O)[C@H](CCN)NC1=O)[C@@H](C)O` (X2-[Dab]T[Dab][Dab][Dab][dL]L[Dab][Dab][dT]; lactam 4-C), for which the Potency entry is “inactive”.

With `O=P(O)(O)C(O)(Cc1cnc2ccccn12)P(=O)(O)O`, the Potency result was “inactive”. Next, `CN[C@@H]1[C@@H](O)[C@@H](O[C@@H]2[C@@H](O)[C@H](O[C@H]3O[C@H](CN)[C@@H](O)[C@H](O)[C@H]3O)[C@@H](N)C[C@H]2NC(=O)C(O)CN)OC[C@]1(C)O` (stereo not given in full): “inactive”; `CO/N=C(\C(=O)N[C@@H]1C(=O)N2C(C(=O)O)=CCS[C@H]12)c1csc(N)n1`: “inactive”. As for `CC[C@H]1NC(=O)[C@@H](NC(=O)c2ncccc2O)[C@@H](C)OC(=O)[C@H](c2ccccc2)NC(=O)[C@@H]2CC(=O)CCN2C(=O)[C@H](Cc2ccccc2)N(C)C(=O)[C@@H]2CCCN2C1=O`, the entry is “inactive”.
